For 16 compounds, composite z-score and z-score results are on record in PubChem BioAssay.

Assay [1] is described as follows: anti-His antibody binders, primary screen, artefact control for SMM control protein annotation, biochemical, small-molecule microarray, 635 nm fluorescence (AID 1128).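 Also: score merges feature fluorescence with signal-to-noise for each printed compound spot.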 As to conditions: anti-His Alexa647 antibody binding, higher = more signal.
Assay [2] has as its system Human papillomavirus type 1a E7 protein (residues 1-88). Kind of assay: HPV1a E7 small-molecule binders, primary screen, biochemical, small-molecule microarray, residues 1-88, 635 nm (AID 1129). As to conditions: small-molecule microarray binding, fluorescence 635 nm; higher = more signal.
The target of assay [3] is Focal adhesion kinase 1 (Homo sapiens) (UniProt Q05397). Kind of assay: small-molecule microarray binders of FAK, primary screen, biochemical, 635/667 nm fluorescence, BSA, DTT (AID 1130).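 Also: composite of spot emission at 667 nm and signal to noise over triplicate slides.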 The conditions noted are these: PTK2 binding, 635 nm fluorescence, higher = more signal.
For assay [4], the system named is Fibrinogen (Alexa647-labelled). Kind of assay: fibrinogen binders on compound microarrays, profiling panel, artefact control for SMM control-protein annotation, biochemical, small-molecule microarray, 635/667 nm fluorescence (AID 1131).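 Also: z-score merges 667 nm fluorescence with per-spot signal-to-noise over triplicate slides.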 As to conditions: fibrinogen-A647 binding fluorescence, higher = more signal.
For assay [5], the target named is Follistatin (Homo sapiens) (UniProt P19883). Kind of assay: follistatin binders on small-molecule microarrays, primary screen, biochemical, small-molecule microarray, 635/667 nm fluorescence (AID 1132). The conditions noted are these: FST binding, 635 nm fluorescence, higher = more signal.
Assay [6] addresses Fibroblast growth factor 2 (Homo sapiens) (UniProt P09038). Kind of assay: FGF2 binders on small-molecule microarrays, primary screen, biochemical, small-molecule microarray, 635/667 nm fluorescence (AID 1133). The conditions noted are these: small-molecule microarray binding, FGF2, fluorescence 635/667; higher = more signal.
Assay [7] is described as follows: mitochondrial membrane potential change in A549 cells, profiling panel, cell-based, JC-1 fluorescence, basal, 24 h, 100 nL (AID 1138).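 Also: A549 lung adenocarcinoma cells under basal conditions with no added stimulus; test concentration not given here.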 As to conditions: higher = more signal.
The test system of the next assay is Lefty1. Kind of assay: Lefty1 binders on small-molecule microarrays, primary screen, biochemical, small-molecule microarray, 635/667 nm fluorescence (AID 1139). The conditions noted are these: small-molecule microarray binding, fluorescence 635/667; higher = more signal.
Assay [8] deals with wheat germ agglutinin (Triticum aestivum), Alexa647-labelled. Kind of assay: wheat germ agglutinin binders on compound microarrays, profiling panel, artefact control for SMM control-protein annotation, biochemical, small-molecule microarray, 635/667 nm fluorescence (AID 1140).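 Also: score merges 667 nm feature emission with signal to noise over triplicate slides.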 As to conditions: WGA-A647 binding, 635 nm fluorescence, higher = more signal.
In assay [9] the target is Luciferin 4-monooxygenase (Photinus pyralis) (UniProt P08659). Nature of the assay: firefly luciferase enzyme inhibitors, primary screen, biochemical, luminescence, purified enzyme, 2006 set (AID 1141).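 Also: cell-free assay with purified firefly luciferase at 100 ng per well in PBS; test concentration not given here.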 The conditions noted are these: SteadyGlo luminescence, 30 min, higher = more signal, called active from +8 up or from −8 down.

SMILES strings stand for the structures. Calls of active or inactive are those of the source.

Chain of Luciferin 4-monooxygenase (Photinus pyralis) (P08659 whole entry, looked up): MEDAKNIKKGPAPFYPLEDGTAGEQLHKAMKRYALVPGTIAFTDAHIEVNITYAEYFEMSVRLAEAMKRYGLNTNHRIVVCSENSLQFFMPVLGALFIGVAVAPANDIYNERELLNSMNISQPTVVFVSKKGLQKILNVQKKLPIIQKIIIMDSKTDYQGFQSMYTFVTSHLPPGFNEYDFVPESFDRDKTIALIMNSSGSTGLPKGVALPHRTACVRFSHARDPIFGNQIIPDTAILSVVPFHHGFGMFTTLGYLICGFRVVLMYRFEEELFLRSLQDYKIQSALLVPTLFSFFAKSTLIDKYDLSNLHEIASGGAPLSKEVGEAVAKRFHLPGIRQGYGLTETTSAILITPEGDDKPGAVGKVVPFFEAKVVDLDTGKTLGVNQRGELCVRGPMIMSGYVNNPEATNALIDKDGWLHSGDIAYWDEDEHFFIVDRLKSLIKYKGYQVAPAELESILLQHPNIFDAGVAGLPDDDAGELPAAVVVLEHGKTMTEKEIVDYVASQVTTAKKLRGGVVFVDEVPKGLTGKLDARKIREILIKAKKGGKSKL
Chain of Fibroblast growth factor 2 (Homo sapiens) (P09038 whole entry, looked up): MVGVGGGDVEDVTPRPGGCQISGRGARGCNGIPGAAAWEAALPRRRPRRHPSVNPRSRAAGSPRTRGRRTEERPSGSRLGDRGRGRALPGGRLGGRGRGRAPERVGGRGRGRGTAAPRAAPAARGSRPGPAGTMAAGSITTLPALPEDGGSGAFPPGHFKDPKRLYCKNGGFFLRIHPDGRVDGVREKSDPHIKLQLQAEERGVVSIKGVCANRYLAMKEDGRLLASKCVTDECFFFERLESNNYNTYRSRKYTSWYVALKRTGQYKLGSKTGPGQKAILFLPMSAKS
Chain of Focal adhesion kinase 1 (Homo sapiens) (Q05397 whole entry, looked up): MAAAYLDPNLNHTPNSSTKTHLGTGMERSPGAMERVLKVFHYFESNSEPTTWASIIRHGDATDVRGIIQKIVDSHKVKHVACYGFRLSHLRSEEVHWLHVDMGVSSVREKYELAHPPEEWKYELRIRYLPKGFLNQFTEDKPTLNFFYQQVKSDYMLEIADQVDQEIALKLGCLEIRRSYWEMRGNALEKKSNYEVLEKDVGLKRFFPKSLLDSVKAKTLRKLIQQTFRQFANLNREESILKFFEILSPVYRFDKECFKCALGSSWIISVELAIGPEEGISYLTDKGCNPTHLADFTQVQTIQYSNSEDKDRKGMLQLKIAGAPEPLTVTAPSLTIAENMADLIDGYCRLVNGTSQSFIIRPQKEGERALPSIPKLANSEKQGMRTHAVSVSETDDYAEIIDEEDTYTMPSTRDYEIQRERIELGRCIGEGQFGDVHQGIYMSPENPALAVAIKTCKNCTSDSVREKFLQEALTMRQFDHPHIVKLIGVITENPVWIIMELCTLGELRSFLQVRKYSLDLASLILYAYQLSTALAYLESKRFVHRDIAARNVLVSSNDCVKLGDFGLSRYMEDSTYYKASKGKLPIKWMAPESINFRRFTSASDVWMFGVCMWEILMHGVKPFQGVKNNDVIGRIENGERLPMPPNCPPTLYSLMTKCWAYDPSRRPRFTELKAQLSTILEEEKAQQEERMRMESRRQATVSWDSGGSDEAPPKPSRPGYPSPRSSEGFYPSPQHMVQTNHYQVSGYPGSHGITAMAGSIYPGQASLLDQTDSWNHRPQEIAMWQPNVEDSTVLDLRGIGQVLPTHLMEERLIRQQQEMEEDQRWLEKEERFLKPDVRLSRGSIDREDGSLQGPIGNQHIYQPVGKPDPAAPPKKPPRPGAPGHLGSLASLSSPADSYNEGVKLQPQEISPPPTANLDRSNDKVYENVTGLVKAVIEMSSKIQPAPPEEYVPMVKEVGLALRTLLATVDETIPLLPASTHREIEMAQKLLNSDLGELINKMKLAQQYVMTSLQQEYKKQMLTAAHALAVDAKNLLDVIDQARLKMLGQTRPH
Chain of Follistatin (Homo sapiens) (P19883 whole entry, looked up): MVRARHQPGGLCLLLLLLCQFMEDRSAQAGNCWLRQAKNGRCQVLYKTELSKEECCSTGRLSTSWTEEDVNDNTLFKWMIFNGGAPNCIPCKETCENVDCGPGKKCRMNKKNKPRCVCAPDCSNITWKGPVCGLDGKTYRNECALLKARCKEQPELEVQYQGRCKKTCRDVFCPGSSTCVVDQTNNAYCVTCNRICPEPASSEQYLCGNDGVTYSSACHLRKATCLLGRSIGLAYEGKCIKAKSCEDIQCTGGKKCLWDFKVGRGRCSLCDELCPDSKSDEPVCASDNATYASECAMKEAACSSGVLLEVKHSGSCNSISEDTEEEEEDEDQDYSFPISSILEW

`CC1CC/C=C\[C@H]2OC34C=CCN(C(C)(C)C)C(=O)[C@H]3N(CCCO)C(=O)[C@@H]4C2C(=O)O1` (stereo not given in full): the composite z-score was 0.441 in assay [1]; -0.137 in [2]; -0.441 in assay [3]; -0.735 in [4]; -0.404 in [5]; -0.685 in assay [6]. For the same compound, the composite z-score is -0.842 in the assay with Lefty1 and -0.723 in assay [8]. Further, the values for the z-score in [7] and in assay [9] were 0.0255 and 0.477 (inactive), respectively.

`COc1ccc([Si](C)(C)[C@H]2[C@H](CCO)O[C@@]3(C(=O)N(Cc4cccc(N(C=O)c5ccccc5)c4)c4ccccc43)[C@@H]2C)cc1`: the composite z-score is 0.911 in assay [1]; 1.19 in [2]; -0.048 in [3]; 0.777 in [4]; 0.832 in assay [5]; 0.886 in assay [6]. Moreover, the values for the composite z-score (with Lefty1; in [8]) were 1.05 and 0.259, respectively. Moreover, the z-score was 0.837 in assay [7] and 0.281 (inactive) in assay [9].

Take `O=C(NCc1ccccc1)[C@@H]1c2ccccc2C(=O)N(Cc2cc(C(F)(F)F)cc(C(F)(F)F)c2)[C@H]1c1ccc(CO)cc1`: the composite z-score turned out to be 0.618 in assay [1]; 1.14 in assay [2]; 0.576 in assay [3]; 0.638 in assay [4]; 1.36 in [5]; 1.06 in assay [6]. For the same compound, the composite z-score was 0.991 in the assay with Lefty1 and 0.452 in [8]. Besides, the figures for the z-score in [7] and in [9] were 0.473 and 1.14 (inactive), respectively.

As to `O=C(NC1CC1)[C@@H]1c2ccccc2C(=O)N(Cc2ccc(OC(F)(F)F)cc2)[C@H]1c1ccc(CO)cc1`, the composite z-score is -0.0809 in assay [1]; 0.836 in assay [2]; 0.234 in [3]; -1.39 in assay [4]; 0.664 in assay [5]; 0.668 in [6]. The values for the composite z-score (with Lefty1; in [8]) were 0.39 and 0.331, respectively. The z-score is 1.39 in assay [7] and 1.12 (inactive) in assay [9].

On to `COc1ccc(C#Cc2ccc3c(c2)[C@]2(C(=O)N3)[C@H](C(=O)O)[C@H]3C(=O)O[C@H](c4ccccc4)[C@H](c4ccccc4)N3[C@@H]2c2ccccc2OCCO)cc1`, for which the composite z-score in assay [1] was 3.16; in [2] it was 1.17; in [3], 0.352; in assay [4] it was 0.955; in [5], 1.19; in assay [6], 1.25. The composite z-score with Lefty1 was 1.04; in [8], 1.02. The values for the z-score in assay [7] and in [9] were -2.71 and -5.71 (inactive), respectively.

For `Cc1ccc(N2C(=O)c3ccccc3[C@](C)(C(=O)NCCCN(C)C)[C@@H]2c2ccc(CO)cc2)nc1`, the composite z-score in assay [1] was -0.479; in [2] it was -0.254; in assay [3], 0.304; in [4] it was -0.18; in [5], 0.351; in [6], -1.21. Further, the composite z-score with Lefty1 is -0.28; in [8] it was -0.0926. The z-score in assay [7] is 0.361; in [9], -0.156 (inactive).

Turning to `CC(C)(C)OC(=O)CC[C@@]1(C(=O)NCCN2CCOCC2)N=C(c2ccc(OCCCO)cc2)O[C@@H]1c1ccccc1CN=[N+]=[N-]`, the composite z-score in assay [1] is 0.384; in assay [2], 0.372; in [3] it was 0.499; in assay [4], 1.01; in assay [5] it was -0.0674; in assay [6], -0.495. In addition, the values for the composite z-score (in the assay on Lefty1; in assay [8]) were -0.0313 and 0.608, respectively. Besides, the z-score in assay [7] is -0.293; in assay [9], -4.33 (inactive).

With `COCCCNC(=O)[C@@H]1c2ccccc2C(=O)N(Cc2ccc(OC(F)(F)F)cc2)[C@H]1c1ccc(CO)cc1`, the composite z-score in assay [1] was determined as 1.54; in assay [2], 1.11; in assay [3], 1.79; in assay [4] it was 0.654; in [5], 1.14; in assay [6], 0.722. Also, the composite z-score was determined as 0.541 in the assay on Lefty1 and 0.316 in [8]. Also, the z-score was 2.03 in [7] and -0.0459 (inactive) in [9].

On to `CC(C)N1C(=O)C[C@@](C(=O)NCCN2CCOCC2)(c2ccc([N+](=O)[O-])cc2)[C@H]1c1ccc(CO)cc1`, for which the composite z-score in [1] is 2.67; in [2], -0.886; in assay [3], -0.455; in assay [4], -0.591; in [5] it was 0.178; in assay [6] it was -0.588. Moreover, the composite z-score was -0.516 with Lefty1 and 0.869 in [8]. The figures for the z-score in assay [7] and in [9] were -0.143 and 1.42 (inactive), respectively.

Take `O=C1O[C@H](c2ccccc2)[C@H](c2ccccc2)N2[C@H]1[C@@H](C(=O)O)[C@]1(C(=O)Nc3ccc(C#CCCO)cc31)[C@H]2c1ccc(OCCO)cc1`: the composite z-score amounted to 2.27 in assay [1]; 1.22 in assay [2]; 0.146 in assay [3]; 0.974 in [4]; 1.22 in assay [5]; 1.16 in assay [6]. The composite z-score in the assay with Lefty1 is 0.0897; in assay [8] it was 1.17. Also, the results for the z-score in [7] and in [9] were 0.747 and -3.11 (inactive), respectively.

With `CN(C)C(=O)[C@@]1(Cc2ccccc2CN=[N+]=[N-])COC(c2ccc(OCCCO)cc2)=N1`, the composite z-score in [1] was 1.81; in assay [2], 1.15; in assay [3], 0.652; in [4], 0.949; in assay [5], -0.0539; in assay [6], -0.572. Also, the results for the composite z-score (in the assay on Lefty1; in assay [8]) were -0.42 and 0.603, respectively. For the same compound, the z-score in assay [7] was 1.43; in assay [9], 1.15 (inactive).

Regarding `CC(C)C[C@@H]1NC(=O)[C@@H]2C[C@H](C(=O)NCCCCCCNC(=O)CS)[C@H](c3cccc(OCCO)c3)N2C1=O`, the composite z-score in [1] is 1.74; in assay [2], 1.26; in assay [3] it was 0.114; in [4], 0.892; in assay [5], 1.42; in [6], 1.71. Also, the values for the composite z-score (in the assay with Lefty1; in assay [8]) were 1.44 and 0.875, respectively. The z-score in [7] is -0.0497; in assay [9], -0.986 (inactive).

Consider `CCOC(=O)C[C@H]1[C@H](OC(=O)c2ccccc2-c2ccccc2)[C@@H](NC(=O)c2ccc3ccccc3c2)c2cc(OCCCO)ccc2N1C(=O)Cc1ccc(OC)cc1`, for which the composite z-score is -0.262 in assay [1]; -0.191 in assay [2]; 0.0564 in [3]; 0.805 in assay [4]; 0.0992 in [5]; -0.0445 in assay [6]. The figures for the composite z-score (in the assay on Lefty1; in [8]) were -0.0328 and -0.178, respectively. Also, the z-score in [7] is 0.847; in assay [9], -0.146 (inactive).

As to `COCCOC(=O)N1C(=O)[C@@]2(c3cc(C#Cc4ccc(OC)cc4)ccc31)[C@H](c1ccc(OCCO)cc1)N1[C@H](c3ccccc3)[C@H](c3ccccc3)OC(=O)[C@H]1[C@@H]2C(=O)NC[C@H](O)c1ccccc1`, the composite z-score in assay [1] was 1.2; in [2] it was 1.17; in assay [3], 1.32; in [4], 0.941; in assay [5], 1.33; in assay [6], 1.19. Besides, the composite z-score was 0.979 with Lefty1 and 1.05 in [8]. In addition, the figures for the z-score in assay [7] and in [9] were -0.936 and -0.563 (inactive), respectively.

For the compound `[N-]=[N+]=NCc1ccccc1[C@@H]1OC(c2ccc(OCCCO)cc2)=N[C@]1(Cc1ccccc1N=[N+]=[N-])C(=O)O`, the composite z-score turned out to be 3.38 in assay [1]; 1.23 in assay [2]; 0.334 in assay [3]; 1.04 in [4]; 1.1 in assay [5]; 0.626 in assay [6]. The values for the composite z-score (in the assay with Lefty1; in assay [8]) were -0.132 and 1.21, respectively. In addition, the figures for the z-score in assay [7] and in assay [9] were -0.652 and -5.68 (inactive), respectively.

Regarding `C=C(CCCC)/C(=C/C[C@H](OC(C)=O)c1cccc(OCCO)c1)c1cnc2ccccc2c1`, the composite z-score in assay [1] is -0.966; in assay [2], -0.263; in assay [3], -0.494; in [4], -0.785; in [5] it was 0.389; in [6], -0.183. Further, the figures for the composite z-score (in the assay on Lefty1; in assay [8]) were 0.177 and 0.324, respectively. The z-score was 2.35 in assay [7] and -1.29 (inactive) in assay [9].
